In ChEMBL document CHEMBL3433997, “St. Jude Leishmania screening dataset” (2016):

Key:
Format in all cases: functional
[1] = molecular target: Solute carrier family 2, facilitated glucose transporter member 1 (Homo sapiens) (UniProt P11166); experiment: ST_JUDE_LEISH: Cytotoxicity at 2uM final concentration against transgenic Leishmania Mexicana promastigotes LmGLUT1 that are glucose transport deficient and complemented with the human glucose transporter GLUT1. Activity is measured by DNA content using SYBR green in vitro
Sequence of Solute carrier family 2, facilitated glucose transporter member 1 (Homo sapiens) (P11166 whole entry): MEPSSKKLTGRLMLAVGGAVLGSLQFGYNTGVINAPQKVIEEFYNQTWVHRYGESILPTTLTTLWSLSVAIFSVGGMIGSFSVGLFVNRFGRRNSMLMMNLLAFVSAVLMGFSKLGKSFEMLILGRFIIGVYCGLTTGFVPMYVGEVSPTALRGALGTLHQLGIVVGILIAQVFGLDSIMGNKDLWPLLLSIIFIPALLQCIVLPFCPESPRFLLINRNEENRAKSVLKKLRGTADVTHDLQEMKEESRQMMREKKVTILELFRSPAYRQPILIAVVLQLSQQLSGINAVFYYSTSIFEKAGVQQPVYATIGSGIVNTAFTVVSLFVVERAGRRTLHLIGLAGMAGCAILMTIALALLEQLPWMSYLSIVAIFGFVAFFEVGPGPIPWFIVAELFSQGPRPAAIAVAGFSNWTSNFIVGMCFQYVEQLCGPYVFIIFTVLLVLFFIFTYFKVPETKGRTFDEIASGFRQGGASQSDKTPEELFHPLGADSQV

[2] = molecular target: Hexose transporter 1 (Plasmodium falciparum) (UniProt O97467); experiment: ST_JUDE_LEISH: Cytotoxicity at 2uM final concentration against transgenic Leishmania Mexicana promastigotes LmPfHT that are glucose transport deficient and complemented with the Plasmodium falciparum hexose transporter. Activity is measured by DNA content using SYBR green in vitro
[3] = molecular target: Glucose transporter (Leishmania mexicana) (UniProt O61059); experiment: ST_JUDE_LEISH: Cytotoxicity at 2uM final concentration against transgenic Leishmania Mexicana promastigotes LmGT2 that are glucose transport deficient and complemented with the L. Mexicana glucose transporter 2. Activity is measured by DNA content using SYBR green in vitro

| SMILES | inhibition [1] [%] | inhibition [2] [%] | inhibition [3] [%] |
| --- | --- | --- | --- |
| CN(CCC1CCN(C(=O)/C=C/c2ccc(Cl)c(Cl)c2)CC1)C1CCC(c2c[nH]c3ccccc23)CC1 (stereo not drawn) | 7 | 8.06 | 3.97 |
| CCOc1cc(C(=O)Nc2ccc(-c3nc4ccccc4[nH]3)cc2)cc(OCC)c1OCC | 7.99 | 5.32 | 2.55 |
| Cc1c2c(nn1-c1ccccc1)C(c1ccccc1)N(c1ccccc1)C2=O (stereo not drawn) | -0.43 | 0.43 | 0.75 |
| COc1cc(NC(=O)c2cc([N+](=O)[O-])ccc2NC(=O)CNC2CCCC(C)C2C)cc(OC)c1 (stereo not drawn) | 12 | 4.27 | 3.41 |
| COc1cc(C)nc2ccc(NC(=O)c3ccc(C(=O)Nc4ccc5nc(C)cc(OC)c5c4)cc3)cc12 | -1.93 | -1.5 | 1.25 |
| COc1ccc(-c2cccc(NC(=O)c3cccc(Cl)c3)c2)cc1CN(C)CCN(C)C | 1.29 | 0.75 | -1.29 |
| COc1ccc(-c2nc(NC(=O)CS(=O)(=O)c3ccc(OC)cc3)sc2C)cc1 | 2.15 | 2.85 | 3.47 |
| COc1ccc(C#Cc2ccc(-c3c(C)[nH]c(C)c(Cl)c3=O)cc2)cc1 | 6.05 | 8.9 | 4.03 |
| CCC(C)(C)c1ccc(Oc2ccc(NC(=O)Nc3ccc(Cl)c(Cl)c3)cc2)cc1 | 1.75 | 1.24 | 1.26 |
| CC1CCN(c2nc(C(=O)Nc3cccc4c3CCCC4)c(C(C)C)s2)CC1 | 3.26 | 4.73 | 6.09 |
| CN1CCC(N2CCN(Cc3ccc(-c4ccc(-c5nc6ccccc6[nH]5)s4)cc3)CC2)CC1 | 8.42 | 8.75 | 5.9 |
| C[C@H](Cc1ccc(Oc2ccc(C[C@@H](C)NC[C@H](O)c3cccc(Cl)c3)cc2)cc1)NC[C@H](O)c1cccc(Cl)c1 | 106 | 104 | 102 |
| COc1cc(C(=O)NCCCN2CCN(c3cccc(Cl)c3)CC2)ccc1-c1nc2cc(Cl)c(F)cc2[nH]1 | 1.22 | 0.6 | 0.03 |
| O=C(/C=C/c1ccc(Cl)c(Cl)c1)NCCCCCN1CCC(NC(=O)Nc2cc(F)cc(F)c2)CC1 | -0.2 | 1.46 | 4.15 |
| Cc1ccccc1C1CCN(C2CCC(NC(=O)c3ccc(-c4cccc(C(F)(F)F)c4)o3)CC2)CC1 (stereo not drawn) | 5.47 | 2.19 | 3.24 |
| O=C(Nc1cccc(-c2cccc(-c3nc4cc(F)ccc4[nH]3)c2)c1)c1ccoc1 | 2.86 | 1.64 | 4.95 |
| COc1c(OC)c(OC)c2ccccc2c1CNCCCCCCNCc1c(OC)c(OC)c(OC)c2ccccc12 | 7.56 | 7.58 | 0.02 |
| CCc1c(CCNCCCCCNCCc2ccc(OC)c(OC)c2CC)ccc(OC)c1OC | 3.35 | 5.75 | 4.72 |
| CCC(=O)N[C@@H]1CN[C@@H](C#Cc2cc3c(Nc4ccc(OCc5cccc(F)c5)c(Cl)c4)ncnc3s2)C1 | 2.02 | 0.3 | 1.72 |
| CCOC(=O)[C@H](Cc1cccc2ccccc12)NC(=O)[C@H](CCC(=O)OC(C)(C)C)NC(=O)c1ccc(N(C)Cc2cnc3nc(N)nc(N)c3n2)cc1 | 3.47 | 4.12 | 3.56 |
| CN(C(=O)/C=C/c1cc(C(F)(F)F)ccc1F)C1CCN(CCCCCNC(=O)/C=C/c2ccc(Cl)c(Cl)c2)C1 (stereo not drawn) | 0.02 | 1.48 | 1.37 |
| COc1cccc(-c2nn(C)c3sc(C(=O)NCCN(C)Cc4ccccc4)cc23)c1 | 2.97 | -0.73 | 2.24 |
| Cc1ccc2cc(NCCCCCCCCON3C(N)=NC(N)=NC34CCCCC4)ccc2n1 | 8.51 | 8.23 | 9.59 |

| SMILES | inhibition [1] [%] | inhibition [2] [%] | inhibition [3] [%] |
| --- | --- | --- | --- |
| CCCCCCn1c(Sc2ccc(C#N)c([N+](=O)[O-])c2)nnc1-c1ccc(OC)cc1 | 5.67 | 5.13 | -3.74 |
| Cc1ccc(O)c(-c2cc(C(=O)Nc3ccc(S(=O)(=O)N4CCCC(C)C4)cc3)[nH]n2)c1 (stereo not drawn) | -0.03 | -0.51 | 0.63 |
| COc1c(F)ccc2ncc(Cl)c(CCN3CCC(NCc4ccc5c(n4)NC(=O)CS5)CC3)c12 | 6.45 | 6.77 | -2.91 |
| CCNc1cc(C(=O)N[C@@H](Cc2ccccc2)[C@H](O)CNC(C)(C)Cc2cccc(Cl)c2)cc(N2CCCCS2(=O)=O)c1 | 5.21 | 1.94 | 6.82 |
| CC(=O)Nc1ccc(C(=O)Nc2ccc(-c3cccc(-c4nc5cc(C(F)(F)F)ccc5[nH]4)c3)cc2)cn1 | -0.12 | 0.25 | -0.11 |
| Cc1cccc2nc(-c3ccc(-c4cccc(NC(=O)Nc5ccc6c(c5)OCO6)c4)cc3)[nH]c12 | 2.61 | 4.13 | 3.3 |
| CN(C)c1ccc(-c2nnc(Sc3ccc(C#N)c([N+](=O)[O-])c3)n2Cc2ccco2)cc1 | 3.82 | 2.83 | 0.63 |
| O=C(NCCN1CCCC1)c1cccc(-c2ccc(-c3nc4ccccc4[nH]3)cc2)c1 | 3.79 | 5.32 | 4.26 |
| CN1CCC(N2CCN(Cc3ccc(-c4ccc(-c5nc6cc(F)ccc6[nH]5)s4)cc3)CC2)CC1 | 2.75 | 2.55 | -0.25 |
| O=C(Nc1cccc([N+](=O)[O-])c1)Nc1cccc(C(F)(F)F)c1 | 1.48 | 1.8 | 2.9 |
| CCOc1ccc(C(=O)Nc2cc(Cl)ccc2O)cc1Cl | -1.03 | 0.11 | -1.5 |
| CCc1sc(-c2ccc(C(C)(C)C)cc2)nc1C(=O)NCCCN1CCCC1=O | -1.44 | -2.22 | -4.69 |
| O=C(NC(=S)Nc1cc(C(F)(F)F)cc(C(F)(F)F)c1)c1ccc(Cl)cc1 | 0.72 | -0.34 | -0.06 |
| O=C(Nc1cccc(-c2cccc(CN3CCCC3)c2)c1)c1ccc(Cl)cc1 | 1.55 | 1.32 | 3.94 |
| O=S(=O)(Nc1cccc(CCN2CCCCC2CCN2CCCC2)c1)c1cccc2ccccc12 (stereo not drawn) | 1.15 | 2.49 | -0.21 |
| COc1ccc(NC(=O)c2ccc(-c3cccc(OCc4ccccc4)c3)cc2)cc1N1CCN(C)CC1 | 1.72 | 0.6 | -0.95 |
| O=C(NCC1CCC(C(=O)O)CC1)c1ccc(/C=C/C(=O)N2CCc3ccccc3C2c2ccc3c(c2)OCO3)cc1 (stereo not drawn) | -0.02 | 1.62 | 0.31 |
| COc1ccc(Nc2ncc3c(-c4cccc(NC(=O)Cc5cccnc5)c4)c[nH]c3n2)cc1OC | -2.6 | -0.55 | -1.58 |
| N=C(NCCc1c[nH]c2ccccc12)NCc1ccccc1Cl | -1.93 | -1.07 | -1.16 |
| Cc1cc(N2CCCC2)nc(Nc2ccc(NC(=O)C(C)C)cc2)n1 | 5.62 | 2.73 | -6.48 |
| CN(C)CCNc1nccc(N2CCc3ncnc(Nc4ccc(OCc5cccc(F)c5)c(Cl)c4)c3C2)n1 | 20 | 28.4 | 3.49 |
| CCc1cn2c3c(cc(C(=O)N[C@@H](Cc4cc(F)cc(F)c4)[C@H](O)CNC4CCCCC4)cc13)N(C)S(=O)(=O)CC2 | 0.79 | 0.2 | -2.62 |
| CC(C)N(Cc1cnc2nc(N)nc(N)c2n1)c1ccc(Cl)c(Cl)c1 | 1.77 | 1.12 | 1.16 |
